Screens as filed in PubChem BioAssay.
In the library only some 7.6% were active in any assay of this set; here they are far more common.
CRE Fsk mod – modulators of forskolin-stimulated CRE signaling in CHO cells; actives 2.5% (n = 71,000); AID 662; CHO CRE-bla reporter (cAMP response element driving beta-lactamase), forskolin EC10, beta-lactamase ratio; Potency, µM (doses to about 38.2 µM), inactives show at the top dose activity change, negative = inhibition, usual class: activators; active = well fitted activation curve with a large enough effect in the signal ratio, with a control signal flat, not every such curve was filed as active; inconclusive = small, poorly fitted or top-dose-only effect, or effect the other way, or a change in a side signal; the % refers to the signal ratio; note: % of control where 0% means no effect
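Forskolin analogue NKH 477 at EC10 stimulated CRE-driven beta-lactamase in CHO cells alongside compound dilution series. Beta-lactamase was measured with CCF4, excitation 405 nm, emission ratio 460/530 nm.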
ERK AVP block – blocks ERK signaling stimulated by vasopressin; actives 0.99% (n = 72,000); HEK293-V1b, vasopressin-stimulated pERK AlphaScreen; Potency, µM (highest dose often 57.5 µM), without a hit: at the top dose activity, negative = inhibition, most hits filed as inhibitors; note: % is set by controls: 0 for no effect and ±100 for the full control effect; nearly all actives have a fitted effect of over 55% in size
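qHTS, compounds titrated on V1b-expressing HEK293 cells. Preincubation 30 min at 37C, vasopressin 25 nM for 5 min, lysis 10 min, bead incubation 5 hr at room temperature.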
HEK293 cAMP cs – parental HEK293 cAMP activation (counter-screen); parental HEK293 CNG cAMP sensor, membrane potential fluorescence; Potency, µM (top dose mostly 57.1 µM), for the others: at the top dose activation, hits mostly activators; AID 938; actives 2.5% (n = 73,000); note: % of control where 0% means no effect; nearly all actives have a fitted effect of over 55% in size
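Counterscreen for endogenous-receptor signalling: CNG-channel HEK 293 cells report cAMP rise by membrane depolarization. After 60 min dye equilibration with 100 uM RO 20-1724, compounds incubated 30 min before bottom-read fluorescence at 590 nm.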
TSHR ag – TSH receptor (human) agonism. HEK293-CNG-TSHR cells (CNG channel as cAMP sensor), membrane potential dye, cAMP. Potency, µM (highest dose often 57.1 µM), inactives show at the highest dose activation, usual class: activators. actives 0.48% (n = 73,000). AID 926; active = well fitted activation curve with a large enough effect in the main read-out, with a control signal flat, not every such curve was filed as active; inconclusive = small, poorly fitted or top-dose-only effect, or a change in a side signal; inactive = no such curve, though single readings can be large or run the other way; % of control where 0% means no effect;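 note: the control signal comes from parental cells without the receptor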
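cAMP rise detected as CNG-channel membrane depolarization by fluorescent dye (emission 590 nm), 30 min after compound, following 60 min dye loading containing 100 uM RO 20-1724 at room temperature. Cells: TSHR/CNG HEK 293, with parental CNG HEK 293 as control.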
Tau filament bind – binds recombinant human tau filaments | Potency, µM (series often up to 57.1 µM), without a hit: top-dose activity change, negative = inhibition | AID 596 | recombinant tau filaments, thioflavin S fluorescence, 15 h; filaments grown with octadecylsulfate alongside compound | actives 2% (n = 71,000) | P10636;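 note: % is set by controls: 0 for no effect and ±100 for the full control effect; actives lower thioflavin S fluorescence by blocking filaments or displacing dye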
Target sequence (P10636 whole entry, looked up): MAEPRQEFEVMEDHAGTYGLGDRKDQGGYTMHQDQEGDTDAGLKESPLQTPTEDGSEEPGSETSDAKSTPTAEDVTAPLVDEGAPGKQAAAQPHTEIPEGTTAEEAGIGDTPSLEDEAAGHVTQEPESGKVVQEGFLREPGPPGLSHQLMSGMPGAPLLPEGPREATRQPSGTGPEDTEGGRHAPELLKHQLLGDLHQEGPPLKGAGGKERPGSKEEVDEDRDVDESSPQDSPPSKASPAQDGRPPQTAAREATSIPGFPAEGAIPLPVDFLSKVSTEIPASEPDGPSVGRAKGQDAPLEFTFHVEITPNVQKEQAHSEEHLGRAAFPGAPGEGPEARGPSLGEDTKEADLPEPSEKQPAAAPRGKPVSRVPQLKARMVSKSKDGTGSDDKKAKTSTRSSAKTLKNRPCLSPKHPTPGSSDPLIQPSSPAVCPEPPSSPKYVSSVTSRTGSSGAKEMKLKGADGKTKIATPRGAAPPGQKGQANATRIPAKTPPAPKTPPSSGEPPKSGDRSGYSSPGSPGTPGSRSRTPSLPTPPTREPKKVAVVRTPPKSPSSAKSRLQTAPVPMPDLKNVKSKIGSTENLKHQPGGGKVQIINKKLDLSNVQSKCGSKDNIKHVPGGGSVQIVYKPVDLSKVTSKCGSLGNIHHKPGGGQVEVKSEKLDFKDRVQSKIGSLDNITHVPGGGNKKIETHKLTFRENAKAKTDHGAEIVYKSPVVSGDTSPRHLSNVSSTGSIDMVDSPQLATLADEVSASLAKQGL
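His-tagged recombinant human tau (exons 2, 3 and 10 included), 1 uM, was induced to fibrillize by 30 uM sodium octadecylsulfate with compound present. After 15 h at 37 C, thioflavine S fluorescence (ex 450, em 510 nm) was read.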
Starred values were filed as active, the others as inactive; i = inactive; u = inconclusive; x = no result shown; ! = a repeat was not active; [ ] = another dose, or the depositor's remark. Unless noted, calls come from the whole dose curve; as a rule, active = well fitted curve in the direction sought with a large enough effect; inconclusive = small, poorly fitted or top-dose-only effect, or another doubt; inactive = no such curve, though single readings can be large; an effect the other way counts as inactive or inconclusive. Potency is the fitted concentration of half-maximal effect.

SMILES	CRE Fsk mod	ERK AVP block	HEK293 cAMP cs	TSHR ag	Tau filament bind
C[C@@H]1[C@H]2CC[C@@H]3[C@@H]4CC=C5C[C@@H](N(C)C)CC[C@]5(C)[C@@H]4CC[C@@]32CN1C	6.1%[17.1 µM]	36.7%[25.7 µM]	6.7%[25.6 µM]	0.2%[25.6 µM]	37.7%[25.6 µM]
O=C(Oc1ccccc1)N1CCC[C@@]2(CCN(c3ccncc3)C2)C1	13.3%	2.5%	u	u	14.6%
Cc1noc(C)c1-c1nc(NCc2ccccc2)c2ccccc2n1	24.9%	-27.7%	25.1µM*	u	8.5%
COc1ccc2[nH]cc(CCNc3nc(-c4cccnc4)nc4ccccc34)c2c1	u	-26.0%	-23.7%	3.98µM*	25.1µM*
Cc1ccc(NC(=O)CC2Nc3ccccc3NC2=O)cc1Cl (stereo not given)	u	10.3%	-3.4%	-10.9%	20µM*
CC(C)[C@@H](CC(=O)N[C@@H]1CCNC[C@H]1C(=O)N[C@H](CC(=O)N[C@@H](CCC(=O)O)CC(=O)O)Cc1c[nH]c2ccccc12)NC(=O)C[C@H](Cc1ccccc1)NC(=O)[C@@H]1CNCC[C@H]1N	-11.7%	x	4.8%	x	-15.2%
O=C(Nc1nc(-c2ccccc2)ns1)c1cccs1	0.2%	2.5%	2.1%	10.9%	-9.4%
COc1ccccc1NC(=O)CSc1nc(N)cc(N)n1	-1.9%	0.0%	-7.2%	4.5%	-4.6%
COc1cccc(OC)c1-c1nnc(-c2cn(C)c3ccccc23)o1	13.1%	-1.2%	20µM*	u	12.3%
Oc1ccccc1-c1cc(-c2ccccc2Cl)[nH]n1	-1.1%	-3.4%	-9.0%	-2.8%	-9.2%
COc1ccc2cccc(N3CCN(CCNC(=O)c4ccc(F)cc4)CC3)c2c1	u	u	12.9%	19.9%	3.3%
CC#C[C@@]1(O)CC[C@@H]2[C@@H]3CCC4=CC(=O)CCC4=C3[C@@H](c3ccc(N(C)C)cc3)C[C@]21C	10.5%	x	-4.7%	-17.8%	31.6µM*
CCCC/C=C/C(NC(=O)c1ccc(C(F)(F)F)cc1)c1ccccc1 (stereo not given)	u	28.8%	u	u	-2.2%
CCN(CC)CCCC(C)n1c(-c2ccccc2)nc2c(NCCO)nc(C)nc21 (stereo not given)	u	8.0%	22.3%	2.9%	-11.7%
CCCn1c(=NC(C)=O)c(C#N)cc2c(=O)n3cccc(C)c3nc21	2.51µM*	-6.8%	-7.1%	-7.4%	63.6%
CCC(C)Sc1nc2c(c(=O)[nH]c(=O)n2C)n1Cc1ccc(Cl)cc1 (stereo not given)	7.94µM*	24.1%	23.1%	x	9.8%
CCNc1ncc2nc(-c3ccccc3)c(=O)n(Cc3cccs3)c2n1	u	-5.5%	u	u	98.0%
Cc1cc2c(=O)n(Cc3ccco3)c(SCC(=O)N3CCCc4ccccc43)nc2s1	u	u	31.6µM*	u	117.3%
Cc1cc(NC(=O)CCCC(=O)N(CC(=O)NC2CCCCC2)c2ccccc2)no1	-3.7%	-14.5%	u	u	5.0%
CS(=O)(=O)Nc1cccc(-c2nc(NCc3cccnc3)c3ccccc3n2)c1	3.98µM*	-27.4%	-1.1%	x	12.7%
C=CCn1c(SCC(=O)c2ccccc2)nnc1-c1cc2ccccc2o1	-11.0%	u	31.6µM*	u	96.4%
CCCCN1CCCCC1C(=O)Nc1c(C)cc(C)cc1C (stereo not given)	u	0.9%	20µM*	u	u
Cc1ccc(OCc2nnc(SCC(=O)Nc3sc(C)c(C)c3C#N)n2C)cc1	-5.7%	-18.6%	u	u	i
Cc1ccccc1-c1nc(N2CCOCC2)c2ccccc2n1	u	u	u	u	-1.6%
CCOCCCNC(=O)c1cn(C)c(=O)c2cc(OC)c(OC)cc12	5.01µM*	-2.3%	-3.5%	0.0%[11.4 µM]	-2.9%
SMILES	CRE Fsk mod	ERK AVP block	HEK293 cAMP cs	TSHR ag	Tau filament bind
CCOC(=O)c1c(C)nc2c3ccccc3ccn12	7.94µM*	u	22.7%	17.0%	53.6%
Cn1c(=O)c2[nH]c(COCc3nc4c([nH]3)c(=O)n(C)c(=O)n4C)nc2n(C)c1=O	10.6%[7.6 µM]	1.8%[11.5 µM]	-8.5%[11.4 µM]	-0.8%[11.4 µM]	-0.2%[11.4 µM]
CO[C@@H]1COC(=O)[C@H](C)NC(=O)[C@@H](C)COC(=O)[C@H](C)NC(=O)C/C=C\[C@H]1C	x	5.4%[11.5 µM]	3.9%[11.4 µM]	-5.2%[11.4 µM]	x
COC(=O)c1[nH]c2c(c1C)C(=O)CC(c1ccccc1)C2 (stereo not given)	1.58µM*	-12.7%	8.7%	5.0%	88.4%
CCCCOC(=O)C1=C(C)Nc2ncnn2C1c1cc(OC)c(OC)cc1OC (stereo not given)	15.8µM*	-9.6%	1.9%	-1.7%	10.5%
Cc1noc(C)c1C(=O)N1CCC2(CCN(Cc3nccs3)CC2)CC1	-14.6%	17.1%	4.1%	1.3%	-3.0%
COc1ncc2nc(-c3ccccc3)c(=O)n(C)c2n1	1.9%	-5.5%	-1.7%	39.6%	-7.1%
COc1cccc(-c2nccc(NCc3cccc(C)c3)n2)c1	4.3%	-28.5%	u	u	2.2%
COc1cc(C(=O)Nc2c(-c3ccccn3)c(=O)c3ccccc3n2C)cc(OC)c1OC	0.158µM*	-4.7%	6.5%	6.4%	-4.5%
CCCC(OC(=O)CN1C(=O)COc2ccccc21)C(=O)NC1CCCC1 (stereo not given)	0.1%	-7.8%	0.794µM*	u	-6.1%
O=[N+]([O-])c1cccc2c(Br)[nH]nc12	u	u	3.0%	-8.0%	39.8µM*!
CN(C)c1ncc2nc(-c3ccc(F)cc3)c(=O)n(C3CC3)c2n1	2µM*	28.2%	11.2%	0.9%	72.2%
Cn1ccc2cc3c(cc21)CCN3C(=O)Nc1cccnc1	u	u	-12.1%	-13.7%	31.6µM*
c1nc(NC2CCNCC2)c2cc(-c3ccoc3)ccc2n1	-6.5%	5.7%	u	u	-9.6%
COc1ccc2[nH]cc(CCNc3ncnc4ccc(-c5cccc(C#N)c5)cc34)c2c1	2.51µM*	-17.8%	-36.5%	u	-17.7%
COc1ccc(OCc2nnc3n2N=C(c2ccc(OC)cc2)CS3)cc1	3.98µM*	25.1µM*	u	u	56.4%
CC(C)(C)n1nnnc1C(c1cccs1)N(Cc1ccccc1)Cc1ccco1 (stereo not given)	u	8.7%	15.8µM*	u	-10.1%
Cc1cc(Nc2ccc(F)cc2F)n2ncnc2n1	28.2%	u	-2.2%	3.4%	15.9%
O=c1c(-c2ccccc2)nc2cncnc2n1Cc1ccccc1Cl	u	-24.1%	-19.7%	-14.8%	u
COc1ccc(CCNC(=O)CC2Nc3ccccc3NC2=O)cc1 (stereo not given)	3.0%	u	-4.6%	-0.7%	12.6µM*
Cc1ccc(-c2csc(NC(=O)c3ccno3)n2)cc1	-6.0%	-27.0%	-0.6%	1.1%	31.6µM*
CCOC(=O)c1[nH]c(COC(=O)C2CC(=O)N(Cc3ccccc3)C2)c(C(=O)OCC)c1C (stereo not given)	u	u	25.1µM*	u	10.0%
CCOc1ccc2nc(NCCNC(=O)CC)c(C#N)cc2c1	u	-3.5%	3.7%	1.8%	-3.7%
